Assay results reported in PubChem BioAssay (Tox21).
Results filed as inconclusive are left out. A call without a number means that no potency is given here. Calls of active or inactive are those of the source. Unless noted, the call rests on the fitted dose curve; in most records, active means well fitted curve in the direction sought with a large enough effect in the repeat runs; inconclusive means weak or mixed curves; inactive means no such curve, though single readings can be large; an effect the other way counts as inactive or inconclusive.

Assays:
[1] = qHTS assay to identify aromatase inhibitors - cell viability counter screen (AID 743084);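 further: cells stimulated with testosterone during compound exposure; nearly all actives have a fitted effect of over 55% in size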; further: potency means the concentration at half of the fitted maximal effect
[2] = biological target: Aryl hydrocarbon receptor (Homo sapiens) (UniProt P35869); assay: qHTS assay to identify small molecule that activate the aryl hydrocarbon receptor (AhR) signaling pathway (AID 743085); further: nearly all actives have a fitted effect of over 15% in size; further: potency means the concentration at half of the fitted maximal effect;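 on activation: HG2L7.5c1 human HepG2 liver cells with stably integrated DRE-driven firefly reporter; series mostly up to about 70 µM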
Sequence of Aryl hydrocarbon receptor (Homo sapiens) (P35869 whole entry, looked up): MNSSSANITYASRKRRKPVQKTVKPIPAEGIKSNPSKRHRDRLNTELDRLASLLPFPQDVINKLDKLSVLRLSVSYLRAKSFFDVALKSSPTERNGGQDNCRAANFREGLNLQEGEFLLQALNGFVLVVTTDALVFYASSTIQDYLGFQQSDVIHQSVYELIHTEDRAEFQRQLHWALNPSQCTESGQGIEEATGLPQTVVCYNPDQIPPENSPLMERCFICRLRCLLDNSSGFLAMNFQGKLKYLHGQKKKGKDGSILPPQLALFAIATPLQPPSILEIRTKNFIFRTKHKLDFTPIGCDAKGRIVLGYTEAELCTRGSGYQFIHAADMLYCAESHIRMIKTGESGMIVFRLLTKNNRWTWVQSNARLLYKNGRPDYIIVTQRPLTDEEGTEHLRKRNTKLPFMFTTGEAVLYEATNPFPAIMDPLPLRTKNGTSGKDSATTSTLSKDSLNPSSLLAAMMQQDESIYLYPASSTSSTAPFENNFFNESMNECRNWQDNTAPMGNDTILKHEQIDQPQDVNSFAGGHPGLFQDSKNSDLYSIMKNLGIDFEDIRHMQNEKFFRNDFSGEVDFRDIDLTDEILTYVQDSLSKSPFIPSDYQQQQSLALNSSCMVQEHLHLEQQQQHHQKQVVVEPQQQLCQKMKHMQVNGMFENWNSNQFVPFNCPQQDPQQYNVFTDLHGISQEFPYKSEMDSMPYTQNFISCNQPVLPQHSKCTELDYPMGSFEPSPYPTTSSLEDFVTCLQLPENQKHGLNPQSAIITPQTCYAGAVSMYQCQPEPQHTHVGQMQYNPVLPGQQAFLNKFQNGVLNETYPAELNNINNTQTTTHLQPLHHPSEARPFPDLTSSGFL
How it was run: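 Compounds were tested in HepG2 hepatocellular carcinoma cells harbouring a stably integrated luciferase gene under control of 20 DREs. Increased reporter signal after 24 h treatment at 37C was taken as AhR activation.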

[3] = qHTS assay to identify small molecule antagonists of the peroxisome proliferator-activated receptor gamma (PPARg) signaling pathway - cell viability counter screen (AID 743194); further: nearly all actives have a fitted effect of over 55% in size
How it was run: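 Cytotoxicity counter screen in PPARg-bla HEK293H cells, same wells as reporter assay. Compounds plus 50 nM rosiglitazone (final) for 17 h at 37 C, then viability read by CellTiter-Glo luminescence.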

[4] = qHTS assay for small molecule agonists of the antioxidant response element (ARE) signaling pathway - cell viability counter screen (AID 743203; calls by dose curve; further: nearly all actives have a fitted effect of over 55% in size)
How it was run: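 CellSensor ARE-bla HepG2 cells, 2,000 per well, rested 5 hrs at 37C/5% CO2, then exposed to compound in DMSO for 16 hrs; viability read as CellTiter-Glo luminescence after 30 min at room temperature, in the reporter wells.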

[5] = qHTS assay for small molecule activators of the heat shock response signaling pathway (AID 743210; active means well fitted activation curve with a large enough effect in the signal ratio in the repeat runs, with a control signal flat, not every such curve was filed as active; the % refers to the signal ratio;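 further: HeLa cells with beta-lactamase reporter driven by heat shock elements; series mostly up to about 63 µM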)
How it was run: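 Quantitative high-throughput format using an engineered HeLa line in which heat shock response elements drive beta-lactamase; after 5 h with compound, cells received a B/G FRET substrate and fluorescence was read.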

[6] = qHTS assay to identify small molecule that activate the aryl hydrocarbon receptor (AhR) signaling pathway - cell viability counter screen (AID 743086);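 further: HepG2 liver cells carrying the AhR DRE luciferase reporter; series mostly up to about 70 µM; nearly all actives have a fitted effect of over 45% in size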
How it was run: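 HepG2-AhR-luc (HG2L7.5c1) cells, 4000/well, treated 24 h at 37 C with compound; viability measured as CellTiter-Fluor fluorescence after 30 min in the same wells as the luciferase read.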

[7] = biological target: Peroxisome proliferator-activated receptor gamma (Homo sapiens) (UniProt P37231); assay: qHTS assay to identify small molecule antagonists of the peroxisome proliferator-activated receptor gamma (PPARg) signaling pathway (AID 743191; calls by dose curve; further: nearly all actives have a fitted effect of over 30% in size; further: potency means the concentration at half of the fitted maximal effect)
Sequence of Peroxisome proliferator-activated receptor gamma (Homo sapiens) (P37231 whole entry, looked up): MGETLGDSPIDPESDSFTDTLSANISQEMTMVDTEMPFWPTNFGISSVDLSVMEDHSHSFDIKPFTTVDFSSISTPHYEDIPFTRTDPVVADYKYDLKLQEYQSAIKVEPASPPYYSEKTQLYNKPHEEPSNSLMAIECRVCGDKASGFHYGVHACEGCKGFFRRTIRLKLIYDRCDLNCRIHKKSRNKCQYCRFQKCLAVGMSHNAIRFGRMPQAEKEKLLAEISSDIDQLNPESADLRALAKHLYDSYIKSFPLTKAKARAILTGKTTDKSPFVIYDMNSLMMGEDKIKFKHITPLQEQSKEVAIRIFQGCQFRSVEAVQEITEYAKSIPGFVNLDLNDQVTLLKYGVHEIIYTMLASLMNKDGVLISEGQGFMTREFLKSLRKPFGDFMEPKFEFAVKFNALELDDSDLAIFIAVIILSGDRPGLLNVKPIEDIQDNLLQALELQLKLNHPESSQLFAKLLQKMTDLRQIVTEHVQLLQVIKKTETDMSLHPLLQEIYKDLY
How it was run: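 GeneBLAzer PPARg UAS-bla HEK293H cells, 5 h post-plating, exposed to compounds 17 h at 37C. LiveBLAzer B/G FRET substrate added for 1 h at room temperature; beta-lactamase reporter read by fluorescence intensity.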

[8] = qHTS assay for small molecule agonists of the antioxidant response element (ARE) signaling pathway (AID 743202; active means well fitted activation curve with a large enough effect in the signal ratio in the repeat runs, not every such curve was filed as active; the % refers to the signal ratio; further: potency means the concentration at half of the fitted maximal effect)
How it was run: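 Agonist mode reporter screen: HepG2 cells with ARE-controlled beta-lactamase are incubated with test compounds for 16 h at 37 C, and beta-lactamase activity is measured as fluorescence of cleaved B/G FRET substrate.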

[9] = qHTS assay for small molecule activators of the heat shock response signaling pathway - cell viability counter screen (AID 743209); further: nearly all actives have a fitted effect of over 50% in size
How it was run: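 CellSensor HSE-bla HeLa cells, plated overnight at 37 C/5% CO2, were exposed to compounds in DMSO for 5 h at 37 C. Viability was then read in the same wells by CellTiter-Glo luminescence after 30 min at room temperature.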

[10] = biological target: Peroxisome proliferator-activated receptor gamma (Homo sapiens) (UniProt P37231); assay: qHTS assay to identify small molecule agonists of the peroxisome proliferator-activated receptor gamma (PPARg) signaling pathway (AID 743094; active means well fitted activation curve with a large enough effect in the signal ratio in the repeat runs, not every such curve was filed as active; the % refers to the signal ratio)
How it was run: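 GeneBLAzer PPARg UAS-bla HEK293H cells carrying a stably integrated beta-lactamase reporter were pre-incubated 5 h at 37C, then exposed to compounds in DMSO for 17 h at 37C; LiveBLAzer B/G FRET substrate was added for 1 h at room temperature and fluorescence read.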

SMILES	Potency [1]	Potency [2]	Potency [3]	Potency [4]	outcome [5]	Potency [6]	Potency [7]	Potency [8]	outcome [9]	Potency [10]
CCn1nc(Cc2ccccc2)cc1C1CCN(C[C@H]2C[C@H](N(C)[C@@H](C(=O)O)C(C)C)C[C@@H]2c2cccc(F)c2)CC1	inactive	inactive	inactive	inactive	inactive					
CC(C(=O)O)c1ccc(/C=C2\CCCCC2=O)cc1 (configuration not stated)	inactive		inactive		inactive	inactive	inactive	29.8 µM (active)	inactive	
C1CCN(CN2CCCCC2)CC1	inactive		inactive	inactive	inactive	inactive	inactive		inactive	inactive
CC(O)CN (configuration not stated)	inactive		inactive	inactive		inactive		inactive	inactive	inactive
CCCCCCCCNC	inactive		inactive		inactive	inactive		inactive	inactive	
c1ccc(-c2ccc(-c3ccccc3)cc2)cc1	inactive		inactive	inactive		inactive		inactive	inactive	
Nc1ccc(F)cc1F	inactive		inactive	inactive	inactive	inactive	inactive	inactive	inactive	inactive
CNc1ccccc1	inactive		inactive	inactive	inactive	inactive	inactive	inactive	inactive	
O=[N+]([O-])c1ccccc1CCO	inactive		inactive	inactive	inactive	inactive	inactive		inactive	inactive
CC(C)(C(=O)O)c1ccc(C(O)CCCN2CCC(C(O)(c3ccccc3)c3ccccc3)CC2)cc1 (configuration not stated)	inactive			inactive	inactive	inactive	inactive		inactive	inactive
Cc1cccc(C)c1NC(=O)CN1CCCC1	inactive		inactive	inactive	inactive	inactive	inactive	inactive	inactive	inactive
O=c1[nH]nc(-c2ccc([N+](=O)[O-])o2)o1	30.6 µM (active)	inactive	inactive	inactive	inactive				inactive	inactive
O=C(N[C@@H](Cc1ccccc1)[C@@H](O)C(=O)N1C[C@@H](O)[C@@H](O)C1)c1cc2cc(Cl)ccc2[nH]1	inactive	inactive	inactive						inactive	inactive
Nc1ccc(-c2ccc(F)cc2)cc1	inactive		inactive	inactive	inactive	inactive	inactive		inactive	
CO[C@@H]1[C@@H](O[C@@H]2O[C@H](C)[C@@H](O[C@H]3C[C@@](C)(O)[C@@H](O)[C@H](C)O3)[C@H](N(C)C)[C@H]2O)[C@@H](CC=O)C[C@@H](C)[C@@H](O[C@@H]2CC[C@H](N(C)C)[C@@H](C)O2)/C=C/C=C/C[C@@H](C)OC(=O)C[C@H]1OC(C)=O	inactive	inactive	inactive	inactive	inactive		inactive	inactive	inactive	inactive
CCOc1ccc(NC(C)=O)cc1N	inactive		inactive	inactive		inactive	inactive	inactive		
O=C(O)CNc1ccccc1	inactive		inactive	inactive	inactive	inactive	inactive	inactive	inactive	
C1=COCCC1	inactive		inactive	inactive	inactive	inactive	inactive	inactive	inactive	inactive
O=c1c2ccccc2oc2ccccc12	inactive		inactive	inactive		inactive		inactive		
CC(C)=CCC/C(C)=C/C=N/O	inactive		inactive	inactive	inactive	inactive		inactive	inactive	inactive
C(/C=C/C=C/Nc1ccccc1)=Nc1ccccc1	inactive		inactive		inactive	inactive			inactive	inactive

SMILES	Potency [1]	Potency [2]	Potency [3]	Potency [4]	outcome [5]	Potency [6]	Potency [7]	Potency [8]	outcome [9]	Potency [10]
CC(=O)c1cccnc1	inactive			inactive		inactive			inactive	inactive
COc1ccc(/C(C)=C/C(=O)O)c(OC)c1			inactive	inactive	inactive			inactive	inactive	
CCc1c(C)[nH]c2c1C(=O)C(CN1CCOCC1)CC2 (configuration not stated)			inactive			inactive		inactive	inactive	
Cc1cc(SC2=C(O)C[C@@](CCc3ccc(N)cc3)(C(C)C)OC2=O)c(C(C)(C)C)cc1CO		inactive	inactive		inactive	inactive			inactive	
CCC(C)C1N=C(C)C(C)S1 (configuration not stated)			inactive	inactive	inactive	inactive		inactive	inactive	
O=C(OCCN1CCOCC1)c1cccnc1Nc1cccc(C(F)(F)F)c1			inactive	inactive	inactive		inactive	26.6 µM (active)	inactive	
COc1ccnc2c1CCCCC2S(=O)c1nc2ccccc2[nH]1 (configuration not stated)			inactive	inactive				3.35 µM (active)		
Nc1ccc(C(=O)Oc2ccccc2)c(O)c1			inactive	inactive	inactive	inactive	inactive	inactive	inactive	inactive
CC(C)C/C=C(\C=O)c1ccccc1		inactive	inactive	inactive	inactive	inactive		inactive	inactive	inactive
CC/C=C/CCO			inactive	inactive	inactive	inactive			inactive	
O=C1c2ccccc2C(=O)c2c1ccc(O)c2O		29.8 µM (active)	inactive	inactive		inactive			inactive	inactive
O=C(O)c1ccc2c(c1)nc(C(=O)NC1CCN(C3CC3)CC1)n2Cc1cc(-c2ccc(Cl)s2)on1			inactive	inactive	inactive	inactive	3.13 µM (active)	inactive	inactive	
CC1(COc2ccc(CC3SC(=O)NC3=O)cc2)CCCCC1 (configuration not stated)	inactive		inactive		inactive	inactive			inactive	
C/C(=C\C(C)CC(C)CC(C)C)C1CC(=O)OC1=O (configuration not stated)		inactive	inactive	inactive	inactive	inactive	inactive			inactive
S=c1[nH][nH]c(=S)s1	inactive		inactive	inactive	inactive	inactive			inactive	
CC(=O)Nc1ccccc1O	inactive			inactive	inactive	inactive		27.3 µM (active)	inactive	
Cc1c(-c2cccnc2)c2ccccc2n1CCCCC(=O)O	inactive		inactive	inactive	inactive	inactive				
CC(C)(O)C(=O)O			inactive	inactive	inactive	inactive		inactive		
CCN(CC)CC(=O)OCC(=O)[C@@]1(O)CC[C@H]2[C@@H]3CCC4=CC(=O)CC[C@]4(C)[C@H]3[C@@H](O)C[C@@]21C			inactive	inactive	inactive			inactive	inactive	
CCc1cnc(C(=O)O)c(C(=O)O)c1		inactive	inactive		inactive	inactive	inactive	inactive		inactive
O=C(Nc1ccccc1)c1cc([N+](=O)[O-])ccc1Cl		54.5 µM (active)	inactive					7.7 µM (active)		inactive

SMILES	Potency [1]	Potency [2]	Potency [3]	Potency [4]	outcome [5]	Potency [6]	Potency [7]	Potency [8]	outcome [9]	Potency [10]
Cc1c(Nc2ncccc2C(=O)O)cccc1C(F)(F)F	inactive		inactive	inactive	inactive	inactive			inactive	
[O-][n+]1ccc(Cl)cc1			inactive	inactive	inactive	inactive		inactive	inactive	
CC(C)(C)NCC(O)COc1ccc(NC(=O)NC2CCCCC2)cc1 (configuration not stated)	inactive		inactive	inactive	inactive			inactive	inactive	inactive
C[C@H](N)C(=O)N[C@@H](C)C(=O)NC1[C@H]2CN(c3nc4c(cc3F)c(=O)c(C(=O)O)cn4-c3ccc(F)cc3F)C[C@@H]12 (some centres not stated)			inactive	inactive	inactive					
CC(=O)Nc1cccc(N)c1		62 µM (active)	inactive	inactive	inactive	inactive	inactive			
Cc1ccc(Cl)c(OCC(O)CNC(C)(C)C)c1 (configuration not stated)			inactive	inactive	inactive			inactive	inactive	
CC(C)(C)c1cc(C=O)cc(C(C)(C)C)c1O			inactive	inactive	inactive			inactive		
O=C(Cl)c1cc(Cl)cc(Cl)c1		inactive	inactive	inactive	inactive				inactive	inactive
CCC(=O)O[C@]1(C(=O)COC)[C@@H](C)C[C@H]2[C@@H]3CCC4=CC(=O)C=C[C@]4(C)C3(F)[C@@H](O)C[C@@]21C (some centres not stated)			inactive	inactive	inactive			inactive		
CCC(C(=O)O)c1ccc(N2Cc3ccccc3C2=O)cc1 (configuration not stated)			inactive	inactive	inactive				inactive	
CC[C@H](NC(C)C)[C@H](O)c1ccc(O)c2[nH]c(=O)ccc12		inactive	inactive	inactive	inactive	inactive	inactive	inactive		
Cc1ccc(NC(=O)c2ccc(CN3CCN(C)CC3)cc2)cc1Nc1nccc(-c2cccnc2)n1		21.1 µM (active)	inactive	inactive	inactive				inactive	
O=C(c1ccco1)N1CCNCC1			inactive	inactive				inactive	inactive	
CC(CC(C#N)(c1ccccc1)C(C)C)N(C)C (configuration not stated)			inactive	inactive	inactive		inactive	inactive	inactive	
O=Cc1ccc(Cl)c([N+](=O)[O-])c1		inactive	inactive			inactive	inactive			inactive
O=C(C1CCCCC1)N1CC(=O)N2CCCc3ccccc3C2C1 (configuration not stated)			inactive	inactive	inactive					
Cc1ccc2ccccc2c1[N+](=O)[O-]		inactive	inactive	inactive	inactive	inactive	inactive	inactive	inactive	
CC/C=C\CCO			inactive	inactive	inactive	inactive		inactive	inactive	
Nc1ccccc1Nc1ccccc1		54.6 µM (active)	inactive			inactive			inactive	
